Source: PubChem BioAssay (several laboratories)
CYP2C19 act = increases human CYP2C19 enzyme activity; activation factor at 5 µM; AID 1025; recombinant CYP2C19, luciferin-H EGE luminescence; active compounds read high; 0 = fully inhibited enzyme, 1 = untreated enzyme; 96,000 tested, under 10 active; P33261;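 active = activation factor of at least 2 at 5 µM in the primary screen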
Target sequence (P33261 whole entry, looked up): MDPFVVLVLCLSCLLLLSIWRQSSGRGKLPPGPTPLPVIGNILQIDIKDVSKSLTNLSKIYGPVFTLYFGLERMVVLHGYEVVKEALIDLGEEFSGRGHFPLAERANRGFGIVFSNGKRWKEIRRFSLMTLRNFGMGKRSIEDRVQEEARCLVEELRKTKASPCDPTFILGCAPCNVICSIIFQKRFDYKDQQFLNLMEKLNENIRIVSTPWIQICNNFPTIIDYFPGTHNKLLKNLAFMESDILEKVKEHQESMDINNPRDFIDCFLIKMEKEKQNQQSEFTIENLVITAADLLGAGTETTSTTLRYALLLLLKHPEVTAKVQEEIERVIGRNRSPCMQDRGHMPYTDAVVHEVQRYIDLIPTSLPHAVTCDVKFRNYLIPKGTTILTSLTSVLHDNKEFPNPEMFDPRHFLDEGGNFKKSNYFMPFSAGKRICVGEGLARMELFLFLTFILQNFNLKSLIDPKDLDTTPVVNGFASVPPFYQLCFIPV
CYP2C19 inh = inhibitors of human CYP2C19. P33261. CYP2C19 Supersomes, luciferin-H EGE luminescence, 30 min. inhibition, % at 5 µM. 21% of 96,000 active. AID 778;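 active = CYP2C19 inhibition above a set limit at 5 µM in the primary screen, cut at about 50% in these data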
D1 allo mod = D1 dopamine receptor (human) allosteric modulation; AID 641; P21728; B-score at 10 µM; 5.9% of 58,000 active; HEK293 D1, CRE-luciferase, dopamine EC30 potentiation; actives deviate in either direction;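 active = luminescence count or its row- and column-corrected plate score outside the 99.7% band of the plate's sample wells, on either side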
CYP2C9 activ = CYP2C9 (human) activation | activation factor at 5 µM | 1.4% of 96,000 active | AID 1024 | recombinant CYP2C9, luciferin-H conversion, luminescence; active compounds read high; factor 1 = untreated enzyme, 0 = blocked;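 active = activation factor of 2 or more for CYP2C9 at a 5 µM dose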
hDAT+cocaine = modulates human dopamine transporter uptake under cocaine. Q01959. LLC-PK1 hDAT cells, [14C]-dopamine uptake with cocaine IC80; actives deviate in either direction. B-score at 10 µM. 1.3% of 110,000 active;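 active = Z score or B-score, a plate-position-corrected score, falls beyond the plate's 99.7% confidence bounds, in either direction; inactive = both scores lie inside the 99.7% bounds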
CYP2C9 inhib = human CYP2C9 inhibition; inhibition, % at 5 µM; P11712; CYP2C9 Supersomes, luciferin-H conversion, luminescence; 20% of 96,000 active;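 active = blocking of liver enzyme CYP2C9 beyond about 50% at 5 µM, limit read from the data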
A number is an active result. The list is not random: actives were taken first. Their share in the collection is about 28%.

How did CCCn1cc(SCC(=O)NCc2ccco2)c2ccccc21 do in these assays?
CYP2C19 act: inactive; CYP2C19 inh: 51.5; D1 allo mod: inactive; CYP2C9 activ: inactive; hDAT+cocaine: inactive; CYP2C9 inhib: inactive

How did O=C(COc1ccccc1)NC(NC(=S)Nc1ccccc1C(=O)O)C(Cl)(Cl)Cl (stereo unspecified) do in these assays?
CYP2C19 act: inactive; CYP2C19 inh: inactive; CYP2C9 activ: inactive; hDAT+cocaine: inactive; CYP2C9 inhib: 81.8

What do the screens show for `COc1ccc2[nH]cc(C3N4CC5(C)CN3CC(C)(C4)C5=O)c2c1` (stereo unspecified)?
CYP2C19 act: inactive; CYP2C19 inh: inactive; D1 allo mod: inactive; CYP2C9 activ: inactive; hDAT+cocaine: inactive; CYP2C9 inhib: inactive

Results for Cc1ccc(N(CC(=O)Nc2ccc(C)cc2C)S(=O)(=O)N2CCCC2)cc1 ?
CYP2C19 act: inactive; CYP2C19 inh: inactive; CYP2C9 activ: inactive; hDAT+cocaine: inactive; CYP2C9 inhib: 80.1

How did CCOC(=O)C1=C(N)Oc2c(c(=O)[nH]c3ccccc23)C1c1ccccc1 (stereo unspecified) do in these assays?
CYP2C19 act: inactive; CYP2C19 inh: inactive; CYP2C9 activ: inactive; hDAT+cocaine: inactive; CYP2C9 inhib: 74

How did Cc1nnc(SCCCN2C(=O)c3ccccc3C2=O)o1 do in these assays?
CYP2C19 act: inactive; CYP2C19 inh: 59.5; D1 allo mod: inactive; CYP2C9 activ: inactive; hDAT+cocaine: inactive; CYP2C9 inhib: inactive

How did C=CCS/C(=N\n1cnc2ccccc2c1=O)N(CC)CC do in these assays?
CYP2C19 act: inactive; CYP2C19 inh: 95.5; CYP2C9 activ: inactive; hDAT+cocaine: inactive; CYP2C9 inhib: 63.4

What do the screens show for `CCCC(=O)Nc1nn(C)c2nc3cc(C)ccc3cc12`?
CYP2C19 act: inactive; CYP2C19 inh: inactive; D1 allo mod: inactive; CYP2C9 activ: inactive; hDAT+cocaine: inactive; CYP2C9 inhib: inactive

How did COc1ccc(-c2cc(C(=O)N3CCCc4ccccc43)no2)cc1OC do in these assays?
CYP2C19 act: inactive; CYP2C19 inh: inactive; D1 allo mod: inactive; CYP2C9 activ: inactive; hDAT+cocaine: inactive; CYP2C9 inhib: inactive

What do the screens show for `O=C(Nc1nc2ccccc2n1CCOc1ccccc1)c1ccco1`?
CYP2C19 act: inactive; CYP2C19 inh: 58; D1 allo mod: inactive; CYP2C9 activ: inactive; hDAT+cocaine: 2.3; CYP2C9 inhib: inactive

What do the screens show for `COc1ccc(NC(=O)CNS(=O)(=O)c2cccs2)c(OC)c1`?
CYP2C19 act: inactive; CYP2C19 inh: 57.4; CYP2C9 activ: inactive; hDAT+cocaine: inactive; CYP2C9 inhib: inactive

How did COc1cccc(-c2cc(C(=O)N3CC4(C)CC3CC(C)(C)C4)no2)c1 (stereo unspecified) do in these assays?
CYP2C19 act: inactive; CYP2C19 inh: inactive; D1 allo mod: inactive; CYP2C9 activ: inactive; hDAT+cocaine: inactive; CYP2C9 inhib: inactive

What do the screens show for `CC(C)n1cnc2c(Nc3ccc(C(=O)O)cc3)nc(Cl)nc21`?
hDAT+cocaine: -4

Results for CCC(=O)Nc1nc2ccccc2n1Cc1ccccc1 ?
CYP2C19 act: inactive; CYP2C19 inh: inactive; D1 allo mod: inactive; CYP2C9 activ: inactive; hDAT+cocaine: inactive; CYP2C9 inhib: inactive

How did COc1ccc(CNC(=O)C(C)NC(=O)c2cc3ccccc3o2)cc1 (stereo unspecified) do in these assays?
CYP2C19 act: inactive; CYP2C19 inh: inactive; D1 allo mod: inactive; CYP2C9 activ: inactive; hDAT+cocaine: -1.7; CYP2C9 inhib: 76

Results for O=C(NCc1cccnc1)c1noc2c1CCCC2 ?
CYP2C19 act: inactive; CYP2C19 inh: 66.8; D1 allo mod: inactive; CYP2C9 activ: inactive; hDAT+cocaine: inactive; CYP2C9 inhib: inactive

Results for CC(C)CC(=O)NN(C)c1nc(-c2ccccc2)nnc1C(F)(F)F ?
CYP2C19 act: inactive; CYP2C19 inh: 78; CYP2C9 activ: inactive; hDAT+cocaine: inactive; CYP2C9 inhib: inactive

What do the screens show for `CCC1(C)Cc2ccccc2-c2nc(-c3ccccc3)oc(=O)c21` (stereo unspecified)?
CYP2C19 act: inactive; CYP2C19 inh: inactive; CYP2C9 activ: inactive; hDAT+cocaine: inactive; CYP2C9 inhib: inactive

How did CCOc1cc(S(=O)(=O)NC2CCCC2)ccc1Cl do in these assays?
CYP2C19 act: inactive; CYP2C19 inh: inactive; D1 allo mod: inactive; CYP2C9 activ: inactive; hDAT+cocaine: inactive; CYP2C9 inhib: inactive

How did N#Cc1cnn(-c2nc3sc4c(c3c(=O)[nH]2)CCCC4)c1N do in these assays?
CYP2C19 act: inactive; CYP2C19 inh: inactive; CYP2C9 activ: inactive; CYP2C9 inhib: inactive

Results for CCn1c(SCC(=O)c2ccc(Cl)cc2)nnc1C(C)C ?
CYP2C19 act: inactive; CYP2C19 inh: 77; D1 allo mod: inactive; CYP2C9 activ: inactive; hDAT+cocaine: inactive; CYP2C9 inhib: inactive

What do the screens show for `O=C(COC(=O)c1ccc(Cl)c(S(=O)(=O)N2CCCC2)c1)NC1CCCC1`?
CYP2C19 act: inactive; CYP2C19 inh: 65; D1 allo mod: inactive; CYP2C9 activ: inactive; hDAT+cocaine: inactive; CYP2C9 inhib: inactive

What do the screens show for `O=C1CC(c2cc3c(cc2Br)OCO3)C2=C(CCCC2=O)N1` (stereo unspecified)?
CYP2C19 act: inactive; CYP2C19 inh: inactive; D1 allo mod: inactive; CYP2C9 activ: inactive; CYP2C9 inhib: inactive

Results for Cc1csc(-c2cnn(-c3ccccc3)c2NC(=O)c2ccccc2)n1 ?
CYP2C19 act: inactive; CYP2C19 inh: inactive; CYP2C9 activ: inactive; hDAT+cocaine: inactive; CYP2C9 inhib: inactive

Results for COc1ccc(CNC(=O)Nc2ccc(C)cc2)cc1 ?
CYP2C19 act: inactive; CYP2C19 inh: inactive; D1 allo mod: inactive; CYP2C9 activ: inactive; hDAT+cocaine: inactive; CYP2C9 inhib: inactive

What do the screens show for `CCCOC(=O)c1ccc(Oc2c(-c3ccc(O)cc3O)n[nH]c2C)cc1`?
CYP2C19 act: inactive; CYP2C19 inh: 87; D1 allo mod: inactive; CYP2C9 activ: inactive; hDAT+cocaine: inactive; CYP2C9 inhib: 98

Results for Cc1ccc(N/C=C/C(=O)c2ccc(C)cc2)cc1 ?
CYP2C19 act: inactive; CYP2C19 inh: inactive; CYP2C9 activ: inactive; hDAT+cocaine: inactive; CYP2C9 inhib: inactive

What do the screens show for `CCOC(=O)c1ccccc1NC(=O)c1ccc(F)cc1`?
CYP2C19 act: inactive; CYP2C19 inh: inactive; CYP2C9 activ: inactive; hDAT+cocaine: inactive; CYP2C9 inhib: inactive

What do the screens show for `Oc1ccc(CN2CCCCC2)c2cccnc12`?
hDAT+cocaine: inactive

Results for C[C@H](Nc1ncnc2sc3c(c12)CCC3)C(=O)O ?
CYP2C19 act: inactive; CYP2C19 inh: inactive; CYP2C9 activ: inactive; CYP2C9 inhib: inactive

What do the screens show for `Cc1ccc2nsnc2c1S(=O)(=O)N(Cc1cc2cccc(C)c2[nH]c1=O)CC1CCCO1` (stereo unspecified)?
CYP2C19 act: inactive; CYP2C19 inh: inactive; D1 allo mod: -5.1; CYP2C9 activ: inactive; hDAT+cocaine: inactive; CYP2C9 inhib: 78

Results for Cc1cc(N2C(=O)CC(N3CCN(c4ccc(C(=O)c5cccs5)cc4)CC3)C2=O)no1 (stereo unspecified) ?
CYP2C19 act: inactive; CYP2C19 inh: inactive; CYP2C9 activ: inactive; hDAT+cocaine: inactive; CYP2C9 inhib: 59

How did CCCCC(CCC(=O)O)(C(=O)OCC)c1csc(N)n1 (stereo unspecified) do in these assays?
CYP2C19 act: inactive; CYP2C19 inh: inactive; D1 allo mod: inactive; CYP2C9 activ: inactive; hDAT+cocaine: inactive; CYP2C9 inhib: inactive
